Source: PubChem BioAssay AID1159580 (chemical genetic matrix, 2015)
“And” between values parts separate entries of the source, which are not always exact repeats. Identical values can stand only once. The campaign covered roughly 5,500 compounds. About 2,000 (36%) were called active. Inconclusive results (about 18%) are left out. No stated cut-off is given here; in the data, active means normalized growth mostly below about 0.91 (no sharp cut-off); inconclusive means no clear call, values can overlap the other calls; inactive means mostly above about 0.92. This is one part of the list.

Assay: chemical genetic growth profiling, strain panel (AID 1159580);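 further: tested at 20 µM; growth read once vehicle control cultures reached saturation at 30 °C; 1 = growth at the plate median or of vehicle wells; lower values mean less growth of the strain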
Conditions: S. cerevisiae deletion strains, growth OD

Measured: normalized growth

CCC1(c2ccc(N)cc2)CCC(=O)NC1=O (configuration not stated)
active: locus YGL240W, strain doc1, hits give low values 0.876
inactive: locus YAL021C, strain ccr4, hits give low values 0.981 | locus YAL026C, strain drs2, hits give low values 0.971 | locus YAL030W, strain snc1, hits give low values 0.969 | locus YAL040C, strain CLN3, hits give low values 0.987 | locus YBL061C, strain skt5, hits give low values 0.968 | locus YBR009C, strain hhf1, hits give low values 0.984 | locus YBR021W, strain FUR4, hits give low values 1.01 | locus YBR023C, strain chs3, hits give low values 0.979 | locus YBR171W, strain sec66, hits give low values 0.957 | locus YBR229C, strain ROT2, hits give low values 0.995 | locus YBR231C, strain swc5, hits give low values 0.943 | locus YBR279W, strain paf1, hits give low values 0.988 | locus YCL011C, strain gbp2, hits give low values 0.984 | locus YCL016C, strain dcc1, hits give low values 0.994 | locus YCL029C, strain bik1, hits give low values 1 | locus YCL069W, strain vba3, hits give low values 0.956 | locus YCR088W, strain abp1, hits give low values 0.974 | locus YDL005C, strain med2, hits give low values 0.955 | locus YDL035C, strain GPR1, hits give low values 1.04 | locus YDL040C, strain nat1, hits give low values 0.978 | locus YDL074C, strain BRE1, hits give low values 0.994 | locus YDL101C, strain DUN1, hits give low values 1.01 | locus YDL134C, strain PPH21, hits give low values 1.02 | locus YDL185W, strain tfp1, hits give low values 1.01 | locus YDL192W, strain arf1, hits give low values 0.996 | locus YDR001C, strain nth1, hits give low values 0.96 | locus YDR069C, strain doa4, hits give low values 0.962 | locus YDR101C, strain arx1, hits give low values 1.01 | locus YDR137W, strain rgp1, hits give low values 1.06 | locus YDR150W, strain NUM1, hits give low values 1 | locus YDR159W, strain sac3, hits give low values 0.979 | locus YDR162C, strain NBP2, hits give low values 1.03 | locus YDR195W, strain ref2 0.926 | locus YDR297W, strain sur2, hits give low values 0.973 | locus YDR318W, strain mcm21, hits give low values 0.991 | locus YDR334W, strain swr1, hits give low values 0.964 | locus YDR335W, strain msn5, hits give low values 0.959 | locus YDR363W, strain ESC2, hits give low values 1.01 | locus YDR388W, hits give low values 0.999 | locus YDR392W, strain spt3, hits give low values 1.02 | locus YDR502C, strain sam2, hits give low values 0.999 | locus YEL003W, strain gim4, hits give low values 0.957 | locus YEL037C, strain rad23, hits give low values 0.951 | locus YEL061C, strain CIN8 (second series), hits give low values 0.961 | locus YEL061C, strain CIN8, hits give low values 1.01 | locus YER002W, strain NOP16, hits give low values 0.977 | locus YER015W, strain faa2, hits give low values 0.966 | locus YER016W, strain bim1, hits give low values 0.987 | locus YER110C, hits give low values 0.993 | locus YER111C, strain swi4, hits give low values 0.968 | locus YER155C, strain BEM2 (second series), hits give low values 0.878 | locus YER155C, strain BEM2, hits give low values 0.999 | locus YER167W, strain BCK2, hits give low values 1 | locus YFR010W, strain ubp6, hits give low values 0.945 | locus YGL078C, strain dbp3, hits give low values 0.992 | locus YGL086W, strain mad1, hits give low values 0.994 | locus YGL167C, strain pmr1, hits give low values 0.961 | locus YGL173C, strain kem1, hits give low values 0.936 | locus YGL227W, strain vid30, hits give low values 0.976 | locus YGL248W, strain PDE1, hits give low values 0.999 | locus YGL253W, strain hxk2, hits give low values 0.967 | locus YGR078C, strain PAC10, hits give low values 0.997 | locus YGR135W, strain pre9, hits give low values 0.991 | locus YGR252W, strain gcn5, hits give low values 0.992 | locus YHR013C, strain ard1, hits give low values 0.956 | locus YHR027C, strain rpn1, hits give low values 0.981 | locus YHR030C, strain SLT2, hits give low values 1 and 0.997 | locus YHR079C, strain IRE1 (second series), hits give low values 0.995 | locus YHR079C, strain IRE1, hits give low values 1.04 | locus YHR094C, strain hxt1, hits give low values 0.995 | locus YHR129C, strain ARP1, hits give low values 0.999 | locus YHR142W, strain chs7, hits give low values 0.932 | locus YHR200W, strain rpn10, hits give low values 0.999 | locus YIL066C, strain RNR3, hits give low values 1.03 | locus YIL073C, strain SPO22, hits give low values 1.03 | locus YIL125W, strain kgd1, hits give low values 0.998 | locus YIR030C, strain dcg1, hits give low values 0.995 | locus YJL092W, strain hpr5, hits give low values 0.952 | locus YJL095W, strain BCK1 (second series), hits give low values 0.97 | locus YJL095W, strain BCK1, hits give low values 0.995 and 1.03 | locus YJL115W, strain asf1, hits give low values 0.949 | locus YJL129C, strain trk1, hits give low values 0.928 | locus YJL134W, strain LCB3, hits give low values 1 | locus YJL154C, strain vps35, hits give low values 0.967 | locus YJL164C, strain tpk1, hits give low values 0.998 | locus YJL166W, strain qcr8, hits give low values 0.913 | locus YJL168C, strain set2, hits give low values 0.988 | locus YJL187C, strain SWE1 (second series), hits give low values 0.993 | locus YJL187C, strain SWE1, hits give low values 0.959 | locus YJR043C, strain POL32, hits give low values 1.02 | locus YJR066W, strain TOR1, hits give low values 0.973
